Test results published in the supplement of paper PMC10646978.
± gives the standard deviation.

Key:
Conditions in all cases: modulator concentration 10 µM
[1] = tested on: RAW-Dual (murine macrophage reporter line); test: NF-kB reporter (SEAP) activity fold change vs agonist alone; higher = enhanced NF-kB activity
In short: (§1)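 RAW-Dual murine macrophage reporter cells were plated at 50 000 per well in 384-well plates, pin-transferred compound to 10 μM final, and pre-incubated for 1 hour at 37 °C before a PRR agonist was added and the cells incubated overnight. NF-κB activity was read from supernatant SEAP with QUANTI-Blue at 620 nm absorbance, and IRF activity from Lucia luciferase with QUANTI-Luc by luminescence. Each signal was expressed as fold change by dividing by the mean agonist-only control on the same plate. Two replicate plates were averaged, with errors obtained by propagation.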

[2] = tested on: RAW-Dual (murine macrophage reporter line); test: IRF reporter (Lucia luciferase) activity fold change vs agonist alone; higher = enhanced IRF activity
In short: as §1

[3] = tested on: RAW-Dual (murine macrophage reporter line); test: viability score (confluency relative to resting cells, overnight) (fraction); higher = more viable, active = viable (0.7 or more)
In short: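 RAW-Dual macrophages in 384-well plates were treated overnight with compound at 10 μM final. IncuCyte imaging recorded confluency, and IncuCyte software built two confluency masks across every imaged well. The viability score expresses confluency relative to resting cells and was judged against a cutoff, which a compound met only if both masks exceeded 70% of resting cells.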

[4] = agonist: CpG ODN 1826 0.5 ug/mL

Compound | NF-kB reporter [1, 4] | NF-kB reporter ([1]; agonist: LPS 0.1 ug/mL) | NF-kB reporter ([1]; agonist: MPLA […]) | IRF reporter ([2]; agonist: 3'3'-cGAMP 10 ug/mL) | IRF reporter ([2]; agonist: LPS 0.1 ug/mL) | IRF reporter ([2]; agonist: MPLA […]) | viability score [3]
Cc1ccc(COc2ccc3c(C)c(C)c(=O)oc3c2C)cc1 | 0.785 ± 0.067 | 0.84 ± 0.043 | 1 ± 0.098 | 0.761 ± 0.041 | 1.32 ± 0.1 | 1.53 ± 0.13 | 0.984 (active)
NC(=O)CSc1nc(O)cc(=O)n1-c1ccccc1F | 0.987 ± 0.16 | 1.06 ± 0.088 | 1.09 ± 0.11 | 0.978 ± 0.048 | 1.39 ± 0.26 | 1.23 ± 0.13 | 1.01 (active)
COc1ccc(N2CCN(C(=O)Cc3csc(NC(=O)Nc4ccccc4OC)n3)CC2)cc1 | 0.911 ± 0.069 | 1.03 ± 0.1 | 0.884 ± 0.036 | 0.784 ± 0.043 | 0.922 ± 0.073 | 0.48 ± 0.042 | 0.983 (active)
CC(C)(C)NCC(O)COc1cccc2c1CC(O)C(O)C2 (configuration not stated) | 1.26 ± 0.3 | 1 ± 0.11 | 1.05 ± 0.095 | 0.919 ± 0.045 | 1.04 ± 0.16 | 0.968 ± 0.17 | 0.931 (active)
Br.CN(C)CCCC1(c2ccc(F)cc2)OCc2cc(C#N)ccc21 (configuration not stated) | 0.81 ± 0.12 | 1.02 ± 0.29 | 0.95 ± 0.07 | 0.801 ± 0.043 | 1.37 ± 0.4 | 1.39 ± 0.24 | 0.979 (active)
Br.COc1ccc2c3c1O[C@H]1C[C@@H](O)C=C[C@@]31CCN(C)C2 | 0.95 ± 0.071 | 1.03 ± 0.052 | 0.947 ± 0.024 | 0.912 ± 0.08 | 0.995 ± 0.042 | 1.11 ± 0.14 | 1.01 (active)
CSCCC(NC(C)=O)C(=O)N1CCc2nc3ccc(F)cn3c(=O)c2C1 (configuration not stated) | 1.05 ± 0.097 | 1.05 ± 0.088 | 0.906 ± 0.074 | 0.97 ± 0.085 | 1.24 ± 0.15 | 1.13 ± 0.12 | 1.01 (active)
COC(C)(CNC(=O)CSc1ccc(F)cc1)c1cccc(Cl)c1 (configuration not stated) | 1.11 ± 0.4 | 1.07 ± 0.11 | 1.01 ± 0.074 | 0.973 ± 0.082 | 0.992 ± 0.13 | 1.12 ± 0.32 | 0.987 (active)
COC(=O)c1cc(NC(=O)C2CCCC2)cc(C(=O)OC)c1 | 0.969 ± 0.18 | 1 ± 0.13 | 1.15 ± 0.13 | 0.871 ± 0.09 | 1.13 ± 0.28 | 0.97 ± 0.14 | 0.633 (inactive)
NC(=O)c1ncn(C2OC(CO)C(O)C2O)n1 (configuration not stated) | 1.17 ± 0.089 | 1.16 ± 0.058 | 1.04 ± 0.03 | 1.02 ± 0.075 | 0.951 ± 0.11 | 0.922 ± 0.072 | 0.999 (active)
COc1cc(Nc2ncc(F)c(Nc3ccc4c(n3)N(COP(=O)(O)O)C(=O)C(C)(C)O4)n2)cc(OC)c1OC | 0.724 ± 0.063 | 0.825 ± 0.072 | 1.12 ± 0.1 | 0.869 ± 0.098 | 1.18 ± 0.22 | 1.25 ± 0.35 | 0.931 (active)
COc1ccc(C2NN(Cc3ccccc3)C3C(=O)N(C)C(=O)C23)cc1 (configuration not stated) | 0.902 ± 0.058 | 0.945 ± 0.088 | 1.13 ± 0.086 | 1.26 ± 0.068 | 1.33 ± 0.29 | 1.46 ± 0.5 | 0.955 (active)
Cc1c(C)n2c3c(=O)n(Cc4ccccc4F)c(=O)n(C)c3nc2n1CCCN1CCOCC1 | 0.843 ± 0.062 | 1.1 ± 0.087 | 0.958 ± 0.052 | 1.11 ± 0.089 | 1.06 ± 0.14 | 1.05 ± 0.37 | 1.01 (active)
COc1cccc(CC(=O)Nc2ccc(CC(=O)N3CCC(O)CC3)cc2)c1 | 1.07 ± 0.35 | 1.06 ± 0.091 | 1.06 ± 0.074 | 0.884 ± 0.03 | 1.1 ± 0.13 | 1.37 ± 0.19 | 0.945 (active)
Cl.NCCCC[C@H](N)C(=O)O | 1.03 ± 0.31 | 0.949 ± 0.063 | 1.01 ± 0.064 | 0.867 ± 0.052 | 1.2 ± 0.14 | 1.12 ± 0.18 | 1.01 (active)
CC(=O)N1CCC(Cn2ccc3cccnc32)CC1 | 1.04 ± 0.078 | 1.02 ± 0.11 | 0.996 ± 0.048 | 0.949 ± 0.035 | 0.957 ± 0.056 | 1.02 ± 0.11 | 0.994 (active)
OC(c1cc(C(F)(F)F)nc2c(C(F)(F)F)cccc12)C1CCCCN1 (configuration not stated) [Prestw-126] | 0.781 ± 0.051 | 0.973 ± 0.1 | 0.887 ± 0.059 | 1.13 ± 0.076 | 2.89 ± 0.33 | 1.75 ± 0.16 | 0.0879 (inactive)
CNC(=O)c1ccccc1Sc1ccc2c(/C=C/c3ccccn3)n[nH]c2c1 | 0.626 ± 0.11 | 0.729 ± 0.25 | 0.813 ± 0.061 | 0.0229 ± 0.0024 | 0.485 ± 0.12 | 0.259 ± 0.048 | 0.897 (active)
CCc1ccc2ncc(C#N)c(Nc3cc(OC)c(OC)c(OC)c3)c2c1.Cl | 1.37 ± 0.071 | 1.24 ± 0.17 | 0.931 ± 0.066 | 0.712 ± 0.038 | 0.607 ± 0.078 | 0.725 ± 0.17 | 0.903 (active)
Clc1ccc(C=NN2CCN(C(c3ccccc3)c3ccccc3)CC2)cc1 | 1.06 ± 0.087 | 1.02 ± 0.087 | 0.928 ± 0.025 | 1.02 ± 0.051 | 1.05 ± 0.049 | 0.962 ± 0.1 | 0.996 (active)
O=C(Nc1cccc(C(F)(F)F)c1)Nc1cnn(CC2COc3ccccc3O2)c1 (configuration not stated) | 0.717 ± 0.05 | 0.934 ± 0.078 | 1.1 ± 0.059 | 0.913 ± 0.051 | 1.08 ± 0.12 | 1.78 ± 0.45 | 0.841 (active)
CCCCn1c(CNC(=O)c2cccs2)nc2ccccc21 | 0.926 ± 0.077 | 0.98 ± 0.06 | 1.03 ± 0.061 | 1.03 ± 0.06 | 1.15 ± 0.093 | 0.921 ± 0.15 | 0.983 (active)
Cc1cc(NC2CCCC2)nc2ccccc12 | 0.798 ± 0.21 | 1.48 ± 0.12 | 1.91 ± 0.27 | 1.12 ± 0.068 | 1.88 ± 0.28 | 2.72 ± 0.43 | 0.608 (inactive)
C[C@H](NC(=O)C(=O)Nc1ccccc1C(C)(C)C)C(=O)N[C@@H](CC(=O)O)C(=O)COc1c(F)c(F)cc(F)c1F | 1.32 ± 0.33 | 0.434 ± 0.023 | 1.69 ± 0.12 | 0.51 ± 0.037 | 0.839 ± 0.14 | 1.07 ± 0.14 | 0.606 (inactive)
O=C(O[C@@H]1C[C@@H]2C[C@@H]3C[C@H](C1)N2CC3=O)c1c[nH]c2ccccc12 [Prestw-1510] | 0.575 ± 0.048 | 0.718 ± 0.056 | 0.697 ± 0.043 | 0.931 ± 0.04 | 0.958 ± 0.055 | 0.958 ± 0.18 | 1 (active)
COCCN1CCC(NC(=O)c2cnc3ccccc3n2)CC1 | 0.441 ± 0.024 | 1.02 ± 0.085 | 1.35 ± 0.072 | 0.951 ± 0.05 | 1.14 ± 0.25 | 1.2 ± 0.48 | 0.935 (active)
